# Source: ChEMBL document CHEMBL2218924, “A broad activity screen in support of a chemogenomic map for kinase signalling research and drug discovery” (Biochem J, 2013)
# Tests used:
# [1] = molecular target: Protein kinase C eta type (Homo sapiens) (UniProt P24723); conditions: at 1 µM
# [2] = molecular target: Protein kinase C eta type (Homo sapiens) (UniProt P24723); conditions: at 10 µM
# [3] = molecular target: Protein kinase C theta type (Homo sapiens) (UniProt Q04759); conditions: at 1 µM
# [4] = molecular target: Protein kinase C theta type (Homo sapiens) (UniProt Q04759); conditions: at 10 µM
# [5] = molecular target: T1, Protein kinase C iota type (Homo sapiens) (UniProt P41743); conditions: at 10 µM
# T1 sequence (whole entry): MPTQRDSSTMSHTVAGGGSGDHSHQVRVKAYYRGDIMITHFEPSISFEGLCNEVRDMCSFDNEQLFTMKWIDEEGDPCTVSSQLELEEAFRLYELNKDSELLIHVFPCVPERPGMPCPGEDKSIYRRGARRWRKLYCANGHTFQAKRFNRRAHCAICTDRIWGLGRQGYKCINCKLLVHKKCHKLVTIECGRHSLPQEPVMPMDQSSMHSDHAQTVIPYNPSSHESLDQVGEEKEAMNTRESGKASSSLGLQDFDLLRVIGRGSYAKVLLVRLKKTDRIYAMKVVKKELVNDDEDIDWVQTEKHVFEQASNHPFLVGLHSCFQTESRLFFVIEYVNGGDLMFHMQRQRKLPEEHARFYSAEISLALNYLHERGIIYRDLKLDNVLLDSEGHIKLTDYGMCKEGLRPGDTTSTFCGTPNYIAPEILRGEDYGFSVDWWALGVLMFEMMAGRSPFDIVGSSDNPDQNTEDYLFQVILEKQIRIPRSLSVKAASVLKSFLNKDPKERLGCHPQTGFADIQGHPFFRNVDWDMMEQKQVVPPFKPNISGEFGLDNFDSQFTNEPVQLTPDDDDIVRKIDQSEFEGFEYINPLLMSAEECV
# [6] = molecular target: T2, Serine/threonine-protein kinase D1 (Homo sapiens) (UniProt Q15139); conditions: at 1 µM
# T2 sequence (whole entry): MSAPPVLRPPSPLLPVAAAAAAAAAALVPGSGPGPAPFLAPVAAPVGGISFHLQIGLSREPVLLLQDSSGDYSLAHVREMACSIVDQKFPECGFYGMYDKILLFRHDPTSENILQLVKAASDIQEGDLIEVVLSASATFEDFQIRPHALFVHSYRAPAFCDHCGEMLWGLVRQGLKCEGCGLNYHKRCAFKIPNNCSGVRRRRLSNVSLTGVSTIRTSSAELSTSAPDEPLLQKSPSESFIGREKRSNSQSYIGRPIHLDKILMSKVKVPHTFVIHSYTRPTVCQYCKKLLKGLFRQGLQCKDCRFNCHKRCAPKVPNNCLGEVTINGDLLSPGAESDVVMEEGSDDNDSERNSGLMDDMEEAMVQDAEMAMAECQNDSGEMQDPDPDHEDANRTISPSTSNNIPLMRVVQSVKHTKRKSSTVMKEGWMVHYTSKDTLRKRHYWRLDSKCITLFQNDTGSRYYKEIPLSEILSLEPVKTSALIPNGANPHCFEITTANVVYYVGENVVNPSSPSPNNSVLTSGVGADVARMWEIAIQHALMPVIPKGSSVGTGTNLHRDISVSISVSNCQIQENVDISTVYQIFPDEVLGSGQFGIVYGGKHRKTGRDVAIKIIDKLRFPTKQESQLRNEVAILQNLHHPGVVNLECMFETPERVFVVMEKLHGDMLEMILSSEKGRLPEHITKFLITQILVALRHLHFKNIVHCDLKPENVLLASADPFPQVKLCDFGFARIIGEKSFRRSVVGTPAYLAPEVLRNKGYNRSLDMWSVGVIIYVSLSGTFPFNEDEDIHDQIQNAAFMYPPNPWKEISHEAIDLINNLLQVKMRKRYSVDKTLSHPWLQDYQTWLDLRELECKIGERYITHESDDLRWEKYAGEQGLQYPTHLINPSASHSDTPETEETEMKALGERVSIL
# [7] = molecular target: T2, Serine/threonine-protein kinase D1 (Homo sapiens); conditions: at 10 µM
# [8] = molecular target: T3, Serine/threonine-protein kinase D2 (Homo sapiens) (UniProt Q9BZL6); conditions: at 1 µM
# T3 sequence (whole entry): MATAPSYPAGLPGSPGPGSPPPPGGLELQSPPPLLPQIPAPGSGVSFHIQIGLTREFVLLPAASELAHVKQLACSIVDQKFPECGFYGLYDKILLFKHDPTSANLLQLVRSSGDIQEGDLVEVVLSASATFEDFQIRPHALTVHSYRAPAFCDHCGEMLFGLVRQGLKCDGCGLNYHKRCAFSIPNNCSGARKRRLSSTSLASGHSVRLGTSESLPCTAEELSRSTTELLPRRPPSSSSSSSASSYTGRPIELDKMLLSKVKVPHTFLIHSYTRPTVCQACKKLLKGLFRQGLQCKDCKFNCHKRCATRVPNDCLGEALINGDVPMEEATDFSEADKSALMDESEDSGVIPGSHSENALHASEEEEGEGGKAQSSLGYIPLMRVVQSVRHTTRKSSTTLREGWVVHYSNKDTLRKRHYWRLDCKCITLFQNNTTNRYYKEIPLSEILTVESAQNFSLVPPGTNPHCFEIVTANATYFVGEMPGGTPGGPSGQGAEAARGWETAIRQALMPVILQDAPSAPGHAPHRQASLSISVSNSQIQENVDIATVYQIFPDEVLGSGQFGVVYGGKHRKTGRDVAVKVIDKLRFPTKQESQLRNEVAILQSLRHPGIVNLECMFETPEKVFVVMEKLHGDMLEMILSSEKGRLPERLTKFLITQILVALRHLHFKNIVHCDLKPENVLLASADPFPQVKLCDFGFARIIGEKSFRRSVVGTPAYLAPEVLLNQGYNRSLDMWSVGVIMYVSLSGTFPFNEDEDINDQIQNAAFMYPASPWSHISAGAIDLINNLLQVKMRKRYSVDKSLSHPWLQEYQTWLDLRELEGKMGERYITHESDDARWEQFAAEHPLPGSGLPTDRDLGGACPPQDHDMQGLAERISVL
# [9] = molecular target: T3, Serine/threonine-protein kinase D2 (Homo sapiens); conditions: at 10 µM
# [10] = molecular target: T1, Protein kinase C iota type (Homo sapiens); conditions: at 1 µM
# Sequence of Protein kinase C theta type (Homo sapiens) (Q04759 whole entry, looked up): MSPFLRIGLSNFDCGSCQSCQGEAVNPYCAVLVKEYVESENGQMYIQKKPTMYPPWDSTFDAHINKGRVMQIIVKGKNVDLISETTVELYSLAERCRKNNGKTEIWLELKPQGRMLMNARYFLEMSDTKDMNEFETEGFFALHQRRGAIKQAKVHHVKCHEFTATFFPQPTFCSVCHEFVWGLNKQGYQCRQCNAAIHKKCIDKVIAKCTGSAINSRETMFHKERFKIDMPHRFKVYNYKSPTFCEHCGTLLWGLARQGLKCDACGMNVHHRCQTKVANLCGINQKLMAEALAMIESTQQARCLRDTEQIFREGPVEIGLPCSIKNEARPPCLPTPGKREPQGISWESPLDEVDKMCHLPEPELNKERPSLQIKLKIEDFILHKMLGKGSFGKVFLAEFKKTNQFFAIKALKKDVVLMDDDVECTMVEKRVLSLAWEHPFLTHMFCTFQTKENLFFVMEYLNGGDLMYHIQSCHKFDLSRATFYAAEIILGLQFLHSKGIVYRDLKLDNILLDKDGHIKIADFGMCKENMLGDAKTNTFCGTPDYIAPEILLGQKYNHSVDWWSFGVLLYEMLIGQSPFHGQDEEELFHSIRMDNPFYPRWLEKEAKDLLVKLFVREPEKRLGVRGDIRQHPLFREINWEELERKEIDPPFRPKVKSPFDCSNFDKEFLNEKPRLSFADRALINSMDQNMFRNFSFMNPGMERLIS
# Sequence of Protein kinase C eta type (Homo sapiens) (P24723 whole entry): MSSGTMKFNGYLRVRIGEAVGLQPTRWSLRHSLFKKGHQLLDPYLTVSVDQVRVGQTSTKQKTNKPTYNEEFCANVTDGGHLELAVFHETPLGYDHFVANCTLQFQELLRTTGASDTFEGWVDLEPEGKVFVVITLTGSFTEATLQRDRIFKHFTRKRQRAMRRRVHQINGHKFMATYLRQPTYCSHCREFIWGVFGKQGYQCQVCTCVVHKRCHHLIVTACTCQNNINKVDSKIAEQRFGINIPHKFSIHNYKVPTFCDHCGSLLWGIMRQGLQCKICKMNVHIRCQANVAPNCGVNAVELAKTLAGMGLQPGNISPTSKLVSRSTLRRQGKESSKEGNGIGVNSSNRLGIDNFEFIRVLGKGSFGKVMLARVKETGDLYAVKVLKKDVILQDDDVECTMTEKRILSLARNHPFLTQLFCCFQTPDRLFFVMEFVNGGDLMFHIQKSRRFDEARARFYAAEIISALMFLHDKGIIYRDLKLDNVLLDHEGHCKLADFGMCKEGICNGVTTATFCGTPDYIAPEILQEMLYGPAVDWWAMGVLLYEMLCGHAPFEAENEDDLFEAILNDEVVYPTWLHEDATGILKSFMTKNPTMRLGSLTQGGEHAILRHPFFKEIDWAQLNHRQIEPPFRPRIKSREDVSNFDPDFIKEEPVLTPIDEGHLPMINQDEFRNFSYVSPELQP
structure (smiles),measurement,setting,value
COc1ccc2c(c1)c(C1=C(c3c[nH]c4ccccc34)C(=O)NC1=O)cn2CCCN(C)C,residual activity,[1],10%
same,residual activity,[2],2%
same,residual activity,[3],3%
same,residual activity,[4],1%
same,residual activity,[5],62%
same,residual activity,[6],108%
same,residual activity,[7],58%
same,residual activity,[8],98%
same,residual activity,[9],102%
Nc1ncnc2[nH]nc(Nc3ccc(F)cc3)c12,residual activity,[1],110%
same,residual activity,[2],104%
same,residual activity,[3],107%
same,residual activity,[4],92%
same,residual activity,[10],113% (inactive)
same,residual activity,[5],109%
same,residual activity,[6],81%
same,residual activity,[7],64%
same,residual activity,[8],106%
COc1cc2nccc(Oc3ccc(NC(=S)NC(=O)c4ccccc4C)cc3)c2cc1OC,residual activity,[1],98%
same,residual activity,[2],71%
same,residual activity,[3],89%
same,residual activity,[4],97%
same,residual activity,[10],88% (inactive)
same,residual activity,[5],82%
same,residual activity,[6],87%
same,residual activity,[7],89%
O=C1NC(=O)c2c1c1c3ccccc3[nH]c1n1cncc21,residual activity,[1],85%
same,residual activity,[2],81%
same,residual activity,[3],71%
same,residual activity,[10],102% (inactive)
same,residual activity,[5],52%
same,residual activity,[6],41%
same,residual activity,[7],25%
same,residual activity,[8],90%
same,residual activity,[9],42%
COc1cc2c(cc1OC)-c1n[nH]c(Nc3cccc(F)c3)c1C2,residual activity,[1],102%
same,residual activity,[2],70%
same,residual activity,[4],81%
same,residual activity,[6],78%
same,residual activity,[8],107%
same,residual activity,[9],104%
Nc1n[nH]c2nc3ccccc3nc12,residual activity,[1],89%
same,residual activity,[2],68%
same,residual activity,[4],85%
same,residual activity,[6],83%
same,residual activity,[7],69%
same,residual activity,[9],87%
O=C(c1ccccc1)c1ccc(N2CCOCC2)cc1O,residual activity,[1],116%
same,residual activity,[2],83%
same,residual activity,[10],78% (inactive)
same,residual activity,[5],73%
same,residual activity,[6],95%
same,residual activity,[8],96%
same,residual activity,[9],100%
O=c1cc(N2CCOCC2)oc2c(-c3ccccc3)cccc12,residual activity,[2],66%
same,residual activity,[5],63%
COc1ccc(Cl)cc1NC(=O)Nc1cc(C)nc2ccccc12,residual activity,[3],89%
same,residual activity,[4],92%
same,residual activity,[10],88% (inactive)
same,residual activity,[5],86%
same,residual activity,[6],95%
same,residual activity,[7],87%
N#C/C(=C\c1ccc(O)c(O)c1)C(=O)NCc1ccccc1,residual activity,[2],82%
same,residual activity,[9],102%
NC(=O)c1ccc(-c2nc(-c3ccc4c(c3)OCCO4)c(-c3ccccn3)[nH]2)cc1,residual activity,[1],94%
same,residual activity,[2],88%
same,residual activity,[6],87%
same,residual activity,[7],62%
same,residual activity,[8],98%
same,residual activity,[9],87%
CCOc1nc(NC(=O)Cc2cc(OC)ccc2OC)cc(N)c1C#N,residual activity,[7],54%
CCN(CC)CCNC(=O)c1c(C)[nH]c(/C=C2\C(=O)Nc3ccc(Cl)cc32)c1C,residual activity,[6],38%
same,residual activity,[7],4%
same,residual activity,[8],73%
same,residual activity,[9],16%
Nc1nc(Nc2ccc(S(N)(=O)=O)cc2)nn1C(=O)c1c(F)cccc1F,residual activity,[2],64%
same,residual activity,[3],30%
same,residual activity,[4],20%
same,residual activity,[10],109% (inactive)
same,residual activity,[5],100%
same,residual activity,[6],75%
same,residual activity,[7],19%
same,residual activity,[8],113%
same,residual activity,[9],78%
N#Cc1c(NC(=O)c2cccc3ccccc23)sc2c1CCCC2,residual activity,[1],91%
same,residual activity,[2],92%
same,residual activity,[6],92%
same,residual activity,[7],83%
same,residual activity,[9],93%
O=C(c1cc2cc(O)ccc2[nH]1)c1cc2cc(O)ccc2[nH]1,residual activity,[2],77%
same,residual activity,[3],83%
same,residual activity,[4],67%
same,residual activity,[6],80%
same,residual activity,[7],23%
c1ccc(-c2cnc(Nc3ccc(OCCN4CCCC4)cc3)s2)cc1,residual activity,[3],115%
same,residual activity,[4],102%
Oc1cccc(-c2nc(N3CCOCC3)c3oc4ncccc4c3n2)c1,residual activity,[3],84%
same,residual activity,[4],86%
same,residual activity,[10],89% (inactive)
same,residual activity,[6],97%
same,residual activity,[7],89%
Fc1ccc(-c2nc3n(c2-c2ccncc2)CCS3)cc1,residual activity,[7],48%
same,residual activity,[9],89%
CN([C@@H](Cc1ccc(OS(=O)(=O)c2cccc3cnccc23)cc1)C(=O)N1CCN(c2ccccc2)CC1)S(=O)(=O)c1cccc2cnccc12,residual activity,[1],116%
same,residual activity,[2],100%
same,residual activity,[6],113%
same,residual activity,[9],79%
COc1ccc(COc2ccc(Cc3cnc(N)nc3N)cc2OC)cc1,residual activity,[6],81%
same,residual activity,[7],77%
COc1ccc(-c2cnc3c(-c4ccsc4)cnn3c2)cc1,residual activity,[2],76%
same,residual activity,[10],81% (inactive)
same,residual activity,[5],77%
same,residual activity,[6],84%
same,residual activity,[7],97%
Cc1cc(C)c(/C=C2\C(=O)Nc3ccccc32)[nH]1,residual activity,[3],103%
same,residual activity,[6],78%
O=C(CCCc1ccc(-c2ccccc2F)cc1)Nc1ccc(O)cc1,residual activity,[3],100%
same,residual activity,[4],105%
same,residual activity,[8],110%
same,residual activity,[9],98%
NC(=O)c1cccc(-c2cc(Nc3ccc(OC(F)(F)F)cc3)ncn2)c1,residual activity,[2],91%
same,residual activity,[10],92% (inactive)
same,residual activity,[5],69%
same,residual activity,[9],91%
CCCCc1c(-c2ccc(OC)cc2)[nH]c2nccnc12,residual activity,[3],90%
same,residual activity,[4],83%
same,residual activity,[10],112% (inactive)
same,residual activity,[6],121%
same,residual activity,[7],84%
O=c1c(-c2ccc(F)cc2)c(-c2ccncc2)[nH]n1-c1ccc(Cl)cc1,residual activity,[2],72%
same,residual activity,[4],71%
same,residual activity,[5],100%
same,residual activity,[6],99%
same,residual activity,[7],37%
same,residual activity,[9],73%
CN(C)S(=O)(=O)c1ccc2c(c1)/C(=C/c1cc3c([nH]1)CCCC3)C(=O)N2,residual activity,[3],93%
same,residual activity,[4],72%
same,residual activity,[10],99% (inactive)
same,residual activity,[5],114%
same,residual activity,[6],91%
N#C/C(=C1/Nc2ccccc2S1)c1ccnc(NCCc2cccnc2)n1,residual activity,[3],95%
same,residual activity,[4],72%
same,residual activity,[6],73%
same,residual activity,[7],36%
O=C1NC(=O)C(c2cn(CCCO)c3ncccc23)=C1c1cnccn1,residual activity,[2],87%
same,residual activity,[3],97%
same,residual activity,[4],77%
CC(C)N(CCC(=O)c1ccc2ccccc2c1)Cc1ccccc1,residual activity,[2],76%
same,residual activity,[10],77% (inactive)
same,residual activity,[5],72%
same,residual activity,[6],74%
same,residual activity,[7],84%
O=C(NC(NC(=S)Nc1ccc(F)c([N+](=O)[O-])c1)C(Cl)(Cl)Cl)C(c1ccccc1)c1ccccc1 (centres undefined),residual activity,[2],90%
same,residual activity,[3],97%
same,residual activity,[4],104%
same,residual activity,[7],88%
same,residual activity,[8],100%
same,residual activity,[9],100%
CCN1/C(=C/C(C)=O)Sc2ccc(OC)cc21,residual activity,[6],59%
same,residual activity,[7],18%
same,residual activity,[9],70%
CC(C)(C)c1nc2c3ccc(F)cc3c3c(=O)[nH]ccc3c2[nH]1,residual activity,[6],8%
same,residual activity,[7],16%
same,residual activity,[8],40%
same,residual activity,[9],22%
O=C1Nc2ccccc2/C1=C\c1c(Cl)[nH]c2ccccc12,residual activity,[2],80%
same,residual activity,[3],81%
same,residual activity,[4],71%
same,residual activity,[6],99%
same,residual activity,[7],65%
NCCNc1ncc(C(N)=O)c(Nc2cccc(C(F)(F)F)c2)n1,residual activity,[6],35%
same,residual activity,[7],8%
COc1ccc(CNC(=O)Nc2ncc([N+](=O)[O-])s2)cc1,residual activity,[10],110% (inactive)
same,residual activity,[5],110%
Nc1nccc(-c2c(-c3ccc(F)cc3)ncn2C2CCNCC2)n1,residual activity,[1],114%
same,residual activity,[2],70%
same,residual activity,[6],46%
same,residual activity,[7],3%
same,residual activity,[9],49%
